Results from PubChem BioAssay.
The source made the active and inactive calls. Unless noted, how the calls were made is not given here.

How the values were obtained:
[1] = test system: XIP peptide (Xip251-270) binding; experiment: small-molecule binders of XIP peptide, primary screen, biochemical, small-molecule microarray, fluorescence 635/667 nm, 0.1 µg/mL protein (AID 1182); conditions: fluorescent protein binding, 635 nm, higher = more signal, called active from +8 up or from −8 down
[2] = test system: XIP peptide (Xip251-270); experiment: small-molecule binders of XIP peptide, primary screen, biochemical, small-molecule microarray, fluorescence 635/667 nm, 0.5 µg/mL protein (AID 1183); conditions: small-molecule microarray binding, fluorescence 635 nm; higher = more signal
[3] = Plasmodium falciparum growth inhibition, primary screen, strain 3D7, DAPI fluorescence, 100 nL (AID 1184);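 further: parasites grown inside human red blood cells in medium with human serum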; conditions: P. falciparum 3D7 growth, 3 d, higher = more signal
[4] = target: Homeobox protein Hox-A13 (Mus musculus) (UniProt Q62424); experiment: inhibitors of HoxA13-DNA binding, primary screen, biochemical, fluorescence polarization, labeled oligonucleotide (AID 1185); conditions: 15 min, higher = more signal, called active from +8 up or from −8 down
[5] = inhibitors of hydroxyurea-induced Chk1 phosphorylation, primary screen, imaging, HeLa, phospho-Chk1 antibody, percent positive cells (AID 1186); conditions: hydroxyurea-induced phospho-Chk1 immunofluorescence imaging, higher = more signal
[6] = inhibitors of hydroxyurea-induced Chk1 phosphorylation, primary screen, imaging, HeLa, phospho-Chk1 nuclear intensity (AID 1187); conditions: hydroxyurea-induced phospho-Chk1 immunofluorescence imaging, higher = more signal

Sequence of Homeobox protein Hox-A13 (Mus musculus) (Q62424 whole entry, looked up): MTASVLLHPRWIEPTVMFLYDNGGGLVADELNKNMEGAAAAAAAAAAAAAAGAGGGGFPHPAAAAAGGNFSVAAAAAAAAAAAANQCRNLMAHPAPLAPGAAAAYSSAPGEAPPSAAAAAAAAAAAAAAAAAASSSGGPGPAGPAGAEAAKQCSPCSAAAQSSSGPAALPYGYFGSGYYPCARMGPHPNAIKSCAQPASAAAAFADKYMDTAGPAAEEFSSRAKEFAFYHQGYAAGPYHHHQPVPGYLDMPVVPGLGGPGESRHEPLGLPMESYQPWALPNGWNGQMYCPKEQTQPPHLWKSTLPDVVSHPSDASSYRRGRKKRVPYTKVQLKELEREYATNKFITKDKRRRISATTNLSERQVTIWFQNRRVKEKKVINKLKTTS

| Structure (SMILES) | composite z-score [1] | composite z-score [2] | z-score [3] | z-score [4] | z-score [5] | z-score [6] |
| --- | --- | --- | --- | --- | --- | --- |
| COC(=O)C(CC#Cc1ccc2c(c1)[C@]1(C(=O)N2)[C@H](C(=O)N2CCCCCCC2)[C@H]2C(=O)O[C@H](c3ccccc3)[C@H](c3ccccc3)N2[C@@H]1c1ccc(O)cc1)C(=O)OC | 0.431 (inactive) | 0.459 | -1.39 | 1.11 (inactive) | -0.197 (inactive) | -0.109 (inactive) |
| COCCOC(=O)N1C(=O)[C@@]2(c3ccccc31)[C@H](C(=O)N1CCc3cc(OC)c(OC)cc3C1)[C@H]1C(=O)O[C@H](c3ccccc3)[C@H](c3ccccc3)N1[C@@H]2c1ccccc1OCCO | 0.227 (inactive) | 0.741 | -1.9 | -0.573 (inactive) | -0.0955 (inactive) | -0.08 (inactive) |
| C=C[C@H](OC)[C@@H](OC(=O)Nc1ccc(SC)cc1)c1ccc(O)c(F)c1 | 2.52 (inactive) | 0.719 | 0.188 | -2.14 (inactive) | -1.07 (inactive) | -0.478 (inactive) |
| O=C1O[C@H](c2ccccc2)[C@H](c2ccccc2)N2[C@H]1[C@@H](C(=O)Nc1nc3ccccc3s1)[C@]1(C(=O)Nc3ccc(C#CC4(O)CCCCCC4)cc31)[C@H]2c1ccc(O)cc1 | 2.76 (inactive) | 0.844 | -0.416 | -1.04 (inactive) | 0.313 (inactive) | 0.634 (inactive) |
| O=C1OCC=C[C@H]2OC34C=CCN(Cc5ccccc5)C(=O)[C@H]3N(CCO)C(=O)[C@@H]4[C@@H]12 (some centres not stated) | -0.132 (inactive) | 0.666 | 0.438 | -4.18 (inactive) | 0.373 (inactive) | 0.252 (inactive) |
| CC(C)[Si]1(C(C)C)O[C@@H](c2ccccc2)c2cc(C3CC3)nc(-c3ccc(Oc4ccccc4)cc3)c21 | -0.732 (inactive) | -0.736 | -1.45 | 0.0985 (inactive) | -0.446 (inactive) | 0.661 (inactive) |
| COCCOC(=O)N1C(=O)[C@@]2(c3cc(C#CCNC(N)=O)ccc31)[C@H](c1ccc(OCCO)cc1)N1[C@H](c3ccccc3)[C@H](c3ccccc3)OC(=O)[C@H]1[C@@H]2C(=O)Nc1nc2ccccc2s1 | 0.329 (inactive) | -0.444 | -1.08 | 0.967 (inactive) | 0.0818 (inactive) | 0.238 (inactive) |
| CCCCCCc1nc(-c2cc(C)c(OC)c(C)c2)cc2c1[Si](C(C)C)(C(C)C)O[C@H]2c1ccccc1 | -0.408 (inactive) | -0.461 | -0.753 | -1.91 (inactive) | 0.0883 (inactive) | -0.242 (inactive) |
| CC(=O)NCCCC[C@@H]1NC(=O)[C@@H]2C[C@H](C(=O)NCCCCCNC(=O)CS)[C@H](c3ccc(O)cc3)N2C1=O | 0.214 (inactive) | 0.132 | -0.59 | -3.98 (inactive) | 1.12 (inactive) | 0.99 (inactive) |
| CN1C(=O)C2C=CC(C(O)c3ccc(N(C)C)cc3)N(Nc3ccc([N+](=O)[O-])cc3[N+](=O)[O-])C2C1=O (configuration not stated) | 0.695 (inactive) | 0.301 | 0.985 | -3.89 (inactive) | 0.347 (inactive) | -0.169 (inactive) |
| CC(C)(C)OC(=O)CC[C@]1(C(=O)NCCN2CCOCC2)N=C(c2ccc(OCCCO)cc2)O[C@H]1c1ccccc1CN=[N+]=[N-] | 1.16 (inactive) | 0.58 | -0.867 | -4.75 (inactive) | -0.593 (inactive) | -0.6 (inactive) |
| COC(=O)C[C@H]1O[C@]2(C(=O)N(C)c3ccccc32)[C@@H](C)[C@@H]1[Si](C)(C)c1ccc(OC)cc1 | -0.539 (inactive) | 0.414 | -2.41 | -6.13 (inactive) | 0.463 (inactive) | 0.688 (inactive) |
| O=C1C2C=CC(C(O)C#Cc3ccccc3)N(Nc3ccccc3)C2C(=O)N1c1ccccc1 (configuration not stated) | -0.115 (inactive) | 0.176 | 0.801 | -4.05 (inactive) | -0.0484 (inactive) | -0.217 (inactive) |
| CO[C@H]1O[C@H](CO)[C@@H](OC(=O)Nc2ccc(Oc3ccccc3)cc2)[C@H](OC(=O)Nc2ccccc2-c2ccccc2)[C@H]1OC(=O)Nc1ccccc1-c1ccccc1 | 1.57 (inactive) | 0.832 | -2.09 | 0.193 (inactive) | -0.0605 (inactive) | 0.413 (inactive) |
| COc1cc(Cc2cc3c(c(CCc4ccccc4)n2)[Si](C(C)C)(C(C)C)OC3)cc(OC)c1OC | -0.521 (inactive) | -0.122 | -2.33 | -3.47 (inactive) | -0.0504 (inactive) | -0.0848 (inactive) |
| O=C(CS)NCCCCCCNC(=O)[C@@H]1C[C@@H]2C(=O)N[C@@H](Cc3ccccc3)C(=O)N2[C@@H]1c1ccc(O)cc1 | 0.794 (inactive) | 0.811 | -1.02 | -2.14 (inactive) | -0.0496 (inactive) | 0.23 (inactive) |
| N#Cc1ccc(NN2C(C(O)CCc3ccccc3)C=CC3C(=O)N(c4ccccc4)C(=O)C32)cc1 (configuration not stated) | 1.15 (inactive) | -0.279 | 0.484 | -4.3 (inactive) | -0.13 (inactive) | -0.424 (inactive) |
